Consider 90 molecules from PubChem BioAssay AID1259309 (ICCB-Longwood Screening Facility, Harvard Medical School, 2017).

Several values for one entry are separate records, joined by “and”; a condition that tells them apart may be missing. Identical values can stand only once. Hit rate of the full screen: of about 330,000 compounds, about 1,800 (0.55%) were called active. This is one part of a sample in which actives are shown more often than they occur. Rule as the data show it: active = growth inhibition above about 68%; inactive = the rest. Some compounds were tested as several samples or in several runs, with calls that do not always agree.

This test in a line: growth inhibition of ugtP-null S. aureus, primary screen, RN4220 ugtP deletion, OD600 (AID 1259309).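 Also: plate controls were untreated wells for no effect and antibiotic for full effect.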 The note with it: 16 h, stronger effect = higher value.
Turning to `CC(=NNc1cccc(C(=O)O)c1)c1cc2ccccc2o1`, the growth inhibition is 5.08% (inactive).
For the molecule `COc1ccccc1C(=O)NC(=S)Nc1ccccc1N1CCCCC1`, the growth inhibition was 93.3% (active).
The result for `CCC(=NOC(=O)c1cccc(C)c1)C(=O)c1cccs1` reads -0.652% (inactive); that for `Cc1ccc(O)c(-c2cc(C(=O)Nc3c(C)n(C)n(-c4ccccc4)c3=O)[nH]n2)c1`, 2.72% (inactive).
As to `Cc1nn(-c2ccccc2)c(Cl)c1C=NO`, the growth inhibition is -0.481% (inactive).
In the case of `CCc1nc(C)ccc1OCC(=O)N(CC)CC`, the growth inhibition is 2.97% (inactive).
The figure for `COc1ccccc1NC(=O)CC(C)=NNC(=O)c1ccccn1` is 3.4% (inactive); for `COCCN=C1NC(c2cccc(C(F)(F)F)c2)C(C(=O)OC)=C(C)N1Cc1ccccc1` (stereo not given) it is -23% (inactive).
As for `Cn1cc(Cl)c(C(=O)NNC(=S)Nc2cccc(Cl)c2)n1`, the growth inhibition is -5.85% (inactive).
Turning to `CC(=O)C(=NNc1ccccc1)Sc1nnc(-c2ccccc2)n1-c1ccccc1`, the growth inhibition is -0.945% (inactive).
On to `CC(C)=CCCC1(C)C=Cc2c(ccc3c2[nH]c2cc(O)c(C)cc23)O1` (stereo not given), for which the growth inhibition is 95.6% (active).
As for `CCn1c(/C=C/c2ccc([N+](=O)[O-])o2)nc2ccccc2c1=O`, the growth inhibition was 11.7% (inactive).
`COc1ccccc1C(=O)NCC(=O)OCC(=O)Nc1nnc(-c2ccccc2)o1`: the growth inhibition was -1.67% (inactive).
The figure for `COc1ccc2c(c1OC)CN1CCc3cc4c(cc3C1C2O)OCO4` (stereo not given) is 15.5% (inactive).
The figure for `O=C(O)c1ccc(NC(=NS(=O)(=O)c2ccc(Cl)cc2)c2ccccc2)cc1` is 4.64% (inactive); for `Cc1ccc(NC(=S)NN=C2CC(C)(C)Oc3ccc(O)cc32)cc1` it is -1.6% (inactive).
On to `O=S1(=O)C[C@@H]2N=C(NN=Cc3ccccc3)S[C@@H]2C1`, for which the growth inhibition is -0.808% (inactive).
The figure for `COC(=O)Cc1ccc(OCC(=O)NC2CCCC2)cc1` is 5.86% (inactive); for `COc1cc(NC(=O)c2ccccc2NS(=O)(=O)c2ccc(Cl)s2)cc(OC)c1` it is 88% (active).
The figure for `Cc1cc(C)c(C#N)c(SCC(=O)Nc2ccccc2)n1` is -0.258% (inactive); for `Cc1ccccc1NC(=S)NNC(=O)c1cccc(Br)c1` it is 23.5% (inactive); for `CCCOC(=O)Nc1sc2c(c1C(=O)OCC)CCC2` it is 91.5% (active).
The figure for `COCc1cc(C)nc(OCC(=O)NN=Cc2ccc(C)cc2)c1C#N` is 3.45% (inactive).
Turning to `O=S(=O)(N=C(c1ccccc1Cl)N1CCOCC1)c1ccccc1`, the growth inhibition was -1.9% (inactive).
The figure for `COc1ccc2c(C)cc3nnnn3c2c1` is 3.97% (inactive).
The result for `CC(=NNC(=O)c1c(-c2ccccc2Cl)noc1C)c1cccc(NC(=O)C(C)C)c1` reads -1.85% (inactive).
The result for `CC[C@@]12C(=O)N(c3cccc(F)c3)C(=O)N1C(c1ccc(Br)cc1)C1C(=O)N(C(C)(C)C)C(=O)C12` (stereo not given in full) reads -3.27% (inactive); that for `NC(=O)N1CCCC1C(=O)Nc1ccc(Cl)c(Cl)c1` (stereo not given), 3.8% (inactive); that for `O=C(NN=C/C=C/c1ccco1)c1cccnc1`, -1.13% (inactive).
As for `CCc1ccc2c(c1)C(=O)C[C@]1(CCCC(C)C1)O2` (stereo not given in full), the growth inhibition is 5.31% (inactive).
For the molecule `COc1ccccc1C(=O)Nc1ccccc1C(=O)Nc1ccccc1`, the growth inhibition is 6.78% (inactive).
For the molecule `CCN1/C(=C/c2ccc3ccc(C)cc3[n+]2CC)Sc2ccccc21`, the growth inhibition was 100% (active).
The result for `N#CC(=NNc1ccc(Cl)cc1)C(=N)N1CCCCC1` reads -11.7% (inactive); that for `O=c1c2ccccc2nc(-c2ccco2)n1-c1ccc(Br)cn1`, 11.8% (inactive).
The figure for `CCOc1ccc2ccccc2c1C=NNC(=O)CNC(=O)C(c1ccccc1)c1ccccc1` is 22.4% (inactive); for `C[C@]12CCC3c4ccc(O)cc4CCC3C1CCC2OC(=O)CCC(=O)O` (stereo not given in full) it is 1.18% (inactive); for `CCOC(=O)C1=C(c2ccc(OC)cc2)C(=O)c2ccccc2C1=O` it is 98.1% (active).
For the molecule `O=c1c2nnn(-c3ccccc3)c2ncn1CC=Cc1ccccc1`, the growth inhibition was 12.1% (inactive).
The result for `CC(C)CCn1c(=O)c(C(=O)NN=Cc2cccc(F)c2)c(O)c2ccccc21` reads 99% (active); that for `COC(=O)C1C[C@@]2(O)C(O)C(O)C(O)CC2N1Cc1cc(F)ccc1F` (stereo not given in full), -1.93% (inactive); that for `O=C(NC(=S)NC1CCCCC1)c1ccc(Cl)cc1`, 82.7% (inactive).
On to `COc1ccccc1NC(=S)N1CCN(c2ccc(F)cc2)CC1`, for which the growth inhibition was 6.45% (inactive).
The figure for `O=C(Nc1nnc(C2COc3ccccc3O2)o1)c1ccc(F)cc1` (stereo not given) is 90.2% (active); for `CCOC1OC(C(N)=O)=CC(c2csc3ccccc23)C1CCCO` (stereo not given) it is -0.922% (inactive); for `O=C(Nc1nnc(-c2ccccc2)o1)c1cc(-c2cccs2)nc2ccccc12` it is 96.3% (active).
On to `Cc1ccc(C(=O)NNC(=O)C(C)Oc2ccc3ccccc3c2)o1` (stereo not given), for which the growth inhibition was 8% (inactive).
With `CCCCCn1c(=O)c(C(=O)NCc2ccccc2)c(O)c2ccccc21`, the growth inhibition was 44.1% (inactive).
The result for `COc1ccc(-c2cc3ncccc3cn2)cc1` reads 7.34% (inactive).
The figure for `Cc1ccc(-c2csc(-c3c[nH]c4ccccc34)n2)cc1` is 89.5% (active); for `O=C(C=Cc1ccccc1Cl)Nc1ccncc1` it is -22.9% (inactive).
Take `COc1ccc(C2NC(=O)c3ccccc3N2)cc1` (stereo not given): the growth inhibition was 6.04% (inactive).
The figure for `CCN(CC)c1ccc(C=NNC(=O)c2c[nH]c3ccccc23)cc1` is -5.72% (inactive); for `CC(=NNc1nc(-c2ccc(Cl)cc2)cs1)c1cccs1` it is -2.32% (inactive).
Regarding `COc1cc(C(c2c(O)c3ccccc3oc2=O)c2c(C)n(C)n(-c3ccccc3)c2=O)ccc1O` (stereo not given), the growth inhibition is 82.9% (active).
The result for `O=C1C2N=NN(CC(=O)N3N=C(c4cccc5ccccc45)CC3c3ccccc3)C2C(=O)N1c1ccccc1` (stereo not given) reads -9.34% (inactive); that for `CSc1ccc(C2=CC(=O)CC(c3ccc(F)cc3)C2)cc1` (stereo not given), -1.01% (inactive).
In the case of `Cc1ccc(OC(=O)c2ccccc2C(=O)OCC(F)(F)C(F)F)cc1`, the growth inhibition was 14.2% (inactive).
On to `Cc1ccc(NC(=S)Nc2ccc(F)cc2)cc1`, for which the growth inhibition is -2.35% (inactive).
The result for `COc1ccc(-c2cnnc(NN=Cc3ccc(OC)c(OC)c3)n2)cc1` reads -0.988% (inactive); that for `CC1=CC(=C(C#N)c2nc3ccccc3s2)C=C(C)N1c1ccc(F)cc1F`, 3.53% (inactive); that for `COC(=O)C1=C(C(=O)OC)C2N(C)c3ccccc3[C@@]23CC(CO)N(C(=O)c2cccs2)C3=N1` (stereo not given in full), 3.42% (inactive).
The figure for `OCCC1CC(O)C(O)[C@@]2(CCCc3ccccc3O2)O1` (stereo not given in full) is -2.74% (inactive) and 36.1% (inactive) and 95.4% (active); for `OCCC1CC(O)C(O)[C@]2(Cc3ccccc3O2)O1` (stereo not given in full) it is -11.4% (inactive) and -1.82% (inactive) and 6.13% (inactive).
As for `Oc1ccc(C2Nc3cccc4cccc(c34)N2)cc1`, the growth inhibition was 96.6% (active).
Consider `COc1ccc(C(=O)/C=C/c2cccnc2)c(OC)c1`, for which the growth inhibition is 5.58% (inactive).
The result for `C/[N+]([O-])=C\c1ccc([N+](=O)[O-])o1` reads 96.9% (active).
Consider `COc1cc(C(=O)NCC(=O)NN=C(C)Cc2ccccc2)cc(OC)c1OC`, for which the growth inhibition was 1.68% (inactive).
Consider `CCOc1ccccc1C=NNC(=O)c1nnn(-c2nonc2N)c1CN1CCCCCC1`, for which the growth inhibition is 2.59% (inactive).
For the molecule `O=C(Nc1ncc([N+](=O)[O-])s1)C1COc2ccccc2O1` (stereo not given), the growth inhibition was 90.5% (active).
The figure for `OCCN(Cc1ccccc1)Cc1ccc(Cl)cc1` is -6.5% (inactive); for `Cc1ccc(C(=O)/C=C/c2c(C)nn(-c3ccccc3)c2Cl)cc1` it is -4.9% (inactive).
The result for `COc1ccc2c(c1)C(=O)CC(c1ccccc1)O2` (stereo not given) reads 6.73% (inactive); that for `COc1cc(CCCN2C(=O)C(=O)NCC2CC2CCCCC2)cc(OC)c1OC` (stereo not given), 2.58% (inactive); that for `CSCc1cc(N2CCOCC2)nc(SCc2ccc(Cl)cc2Cl)n1`, 93.1% (active).
As for `Cc1cc(C(=O)CCl)c(C)n1CC1COc2ccccc2O1` (stereo not given), the growth inhibition is 90.8% (active).
The result for `O=C(NN=Cc1ccsc1)c1cc(-c2cccs2)nc2ccccc12` reads -4.48% (inactive).
The result for `Cc1cccc(NC(=O)c2ccc([N+](=O)[O-])o2)c1` reads 21.9% (inactive).
The result for `O=C(Cn1nc2ccccc2n1)NN=Cc1cc(Cl)cc([N+](=O)[O-])c1O` reads 2.61% (inactive); that for `Cc1cccc(CCN2C(Nc3ccccc3)=NCC2CC(C)C)c1` (stereo not given), 2.11% (inactive).
As for `CC(C)(C)c1cc(C(=O)NN=Cc2ccccn2)n[nH]1`, the growth inhibition is 4.75% (inactive).
The figure for `CCC1CCCCN1C(=O)NC(CCSC)C(=O)OC` (stereo not given) is 7.53% (inactive).
The figure for `CCCn1c(=O)c(C(=O)NN=Cc2ccc(F)cc2)c(O)c2ccccc21` is 101% (active); for `O=C(COC(=O)C=Cc1ccccc1)Nc1cc(C(F)(F)F)ccc1N1CCOCC1` it is -9.22% (inactive); for `CNC(=S)NN=Cc1c(C(=O)OC)cnn1-c1ccc(F)cc1F` it is 2.84% (inactive).
The figure for `COC(=O)NN=Cc1cc(Br)ccc1OCc1ccccc1` is 20.2% (inactive); for `Cc1ccc(S(=O)(=O)N=Cc2ccco2)cc1` it is 4.28% (inactive); for `COC(=O)C1=C(C(=O)OC)C2N(C)c3ccccc3[C@@]23CC(C(=O)OC)N(C(C)=O)C3=N1` (stereo not given in full) it is 3.76% (inactive).
As to `Cc1ccc(OCC(=O)NN=Cc2ccc3c(c2)OCO3)cc1C`, the growth inhibition was -11% (inactive).
Turning to `COc1ccc(Cl)cc1NC(=O)CN(C)C(=O)c1cc2ccccc2cc1OC`, the growth inhibition was -3.53% (inactive).
The result for `O=C(CCl)N(Cc1cccc([N+](=O)[O-])c1)c1cccc(Cl)c1` reads 97.8% (active).
